Holding throughout (test): DAPPL (digital affinity profiling via proximity ligation, sequencing); 10 mM Tris-HCl pH 7.5, 50 mM NaCl, 1 mM DTT, 4% glycerol, room temperature, 30 min; GST-TFs on glutathione beads, 16-mer random dsDNA library, 0.1% formaldehyde crosslink after washing; high values mean tight binding
Holding throughout (details): protein: recombinant; tags: N-terminal GST; dsDNA, one strand shown

One assay deals with T1, FLI1 (Homo sapiens, UniProt Q01543 1-452).
T1 sequence: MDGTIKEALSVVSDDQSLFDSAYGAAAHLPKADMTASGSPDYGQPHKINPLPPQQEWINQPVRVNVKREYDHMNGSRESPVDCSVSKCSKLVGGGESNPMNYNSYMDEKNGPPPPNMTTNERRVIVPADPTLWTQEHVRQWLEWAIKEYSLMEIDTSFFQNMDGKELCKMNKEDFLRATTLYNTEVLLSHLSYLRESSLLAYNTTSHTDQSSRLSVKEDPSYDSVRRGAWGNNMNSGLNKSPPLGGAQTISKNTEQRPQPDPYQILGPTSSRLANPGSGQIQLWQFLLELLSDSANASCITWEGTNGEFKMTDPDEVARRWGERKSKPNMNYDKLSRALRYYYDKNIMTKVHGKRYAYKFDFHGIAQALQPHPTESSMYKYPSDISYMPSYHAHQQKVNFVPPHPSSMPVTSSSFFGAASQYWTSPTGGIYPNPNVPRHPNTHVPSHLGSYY
In outline: (§1)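 Human transcription factors fused to GST were expressed in yeast, captured on glutathione beads, given DNA barcodes and pooled with a GST-only negative control. Pools were incubated with 200 nmole of a 16-mer random double-stranded DNA library in Tris/NaCl/DTT/glycerol buffer at room temperature for 30 min. They were then washed, crosslinked with 0.1% formaldehyde, proximity-ligated (BsaI/T4 ligase, 1 h, 37 °C), PCR-amplified and sequenced on an Illumina NextSeq500. Binding signal is each 6-mer's read frequency for a factor divided by its frequency for the GST control.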

The next assay concerns the target T2, ELK1 (Homo sapiens, UniProt P19419 1-428).
T2 sequence: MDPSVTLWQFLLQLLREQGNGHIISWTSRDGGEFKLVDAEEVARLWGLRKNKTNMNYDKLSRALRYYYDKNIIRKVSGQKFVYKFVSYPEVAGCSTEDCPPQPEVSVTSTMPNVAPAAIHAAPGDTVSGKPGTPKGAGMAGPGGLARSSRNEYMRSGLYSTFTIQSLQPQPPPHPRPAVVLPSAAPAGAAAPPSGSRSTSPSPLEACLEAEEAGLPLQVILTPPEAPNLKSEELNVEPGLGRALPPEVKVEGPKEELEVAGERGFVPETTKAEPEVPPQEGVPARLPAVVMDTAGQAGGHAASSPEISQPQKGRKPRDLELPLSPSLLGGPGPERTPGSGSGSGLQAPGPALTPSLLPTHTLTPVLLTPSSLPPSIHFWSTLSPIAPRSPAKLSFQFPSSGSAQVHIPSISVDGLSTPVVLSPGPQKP
In outline:
as §1

The target of a further assay is T3, GABPA (Homo sapiens, UniProt Q06546 1-454).
T3 sequence: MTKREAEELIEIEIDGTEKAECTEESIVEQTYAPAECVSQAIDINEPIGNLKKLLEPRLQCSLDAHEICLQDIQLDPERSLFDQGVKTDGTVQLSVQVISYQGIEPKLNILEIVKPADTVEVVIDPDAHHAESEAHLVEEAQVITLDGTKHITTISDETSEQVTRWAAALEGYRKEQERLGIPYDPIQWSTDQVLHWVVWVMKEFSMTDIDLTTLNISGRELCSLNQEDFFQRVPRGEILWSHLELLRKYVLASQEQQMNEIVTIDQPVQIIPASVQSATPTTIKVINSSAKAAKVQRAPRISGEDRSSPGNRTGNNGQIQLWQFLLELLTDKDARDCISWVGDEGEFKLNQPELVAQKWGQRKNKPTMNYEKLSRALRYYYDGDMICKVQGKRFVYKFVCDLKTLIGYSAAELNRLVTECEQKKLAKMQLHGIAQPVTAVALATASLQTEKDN
In outline:
as §1

The next assay deals with T4, ERG (Homo sapiens, UniProt P11308 1-479).
T4 sequence: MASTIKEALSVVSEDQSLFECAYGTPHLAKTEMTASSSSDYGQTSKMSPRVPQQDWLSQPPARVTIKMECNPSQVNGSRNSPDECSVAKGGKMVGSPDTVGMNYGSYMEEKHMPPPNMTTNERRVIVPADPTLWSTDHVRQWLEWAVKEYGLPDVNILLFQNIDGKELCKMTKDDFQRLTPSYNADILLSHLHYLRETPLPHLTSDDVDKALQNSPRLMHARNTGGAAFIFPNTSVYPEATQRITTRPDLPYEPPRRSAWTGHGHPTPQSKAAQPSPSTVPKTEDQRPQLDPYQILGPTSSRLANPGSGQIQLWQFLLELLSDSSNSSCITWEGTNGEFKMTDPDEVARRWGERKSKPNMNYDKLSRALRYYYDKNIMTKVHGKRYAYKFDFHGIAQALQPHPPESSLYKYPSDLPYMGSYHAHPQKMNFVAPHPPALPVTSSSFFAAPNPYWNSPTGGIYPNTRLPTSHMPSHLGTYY
In outline: as §1

The target in another assay is ELF1 (Homo sapiens, UniProt P32519 1-619). In outline: as §1
ELF1, sequence (P32519 whole entry): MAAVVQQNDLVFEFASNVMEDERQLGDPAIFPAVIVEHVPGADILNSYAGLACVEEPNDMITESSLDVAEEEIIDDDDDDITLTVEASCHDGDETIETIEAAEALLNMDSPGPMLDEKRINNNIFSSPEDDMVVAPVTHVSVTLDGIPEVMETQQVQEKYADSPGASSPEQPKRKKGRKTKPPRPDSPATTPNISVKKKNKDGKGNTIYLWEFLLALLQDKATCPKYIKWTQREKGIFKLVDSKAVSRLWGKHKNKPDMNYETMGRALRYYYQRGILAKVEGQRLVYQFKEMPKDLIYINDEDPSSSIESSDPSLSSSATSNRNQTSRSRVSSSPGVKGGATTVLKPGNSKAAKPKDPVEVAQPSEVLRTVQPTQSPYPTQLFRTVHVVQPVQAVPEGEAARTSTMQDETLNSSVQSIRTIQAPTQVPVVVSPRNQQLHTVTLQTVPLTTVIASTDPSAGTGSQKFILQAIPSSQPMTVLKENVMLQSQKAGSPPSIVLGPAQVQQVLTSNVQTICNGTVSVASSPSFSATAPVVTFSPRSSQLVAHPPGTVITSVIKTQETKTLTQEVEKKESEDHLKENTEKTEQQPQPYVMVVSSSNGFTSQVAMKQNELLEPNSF
The next assay addresses T5, EHF (Homo sapiens, UniProt Q9NZC4 1-300).
T5 sequence: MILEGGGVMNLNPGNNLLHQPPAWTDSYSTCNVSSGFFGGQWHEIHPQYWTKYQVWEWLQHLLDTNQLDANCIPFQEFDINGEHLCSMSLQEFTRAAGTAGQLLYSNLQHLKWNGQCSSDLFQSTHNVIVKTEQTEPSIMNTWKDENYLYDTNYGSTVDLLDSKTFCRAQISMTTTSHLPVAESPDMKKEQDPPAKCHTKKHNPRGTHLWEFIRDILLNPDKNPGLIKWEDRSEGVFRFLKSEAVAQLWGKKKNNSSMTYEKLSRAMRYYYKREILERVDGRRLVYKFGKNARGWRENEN
In a few lines:
as §1

For another assay, the target named is SPI1 (Homo sapiens, UniProt P17947 1-270). In a few lines: as §1
Another assay has as its target SPIB (Homo sapiens, UniProt Q01892 1-262). In a few lines: as §1
The target of the next assay is T6, ELK3 (Homo sapiens, UniProt P41970 1-407).
T6 sequence: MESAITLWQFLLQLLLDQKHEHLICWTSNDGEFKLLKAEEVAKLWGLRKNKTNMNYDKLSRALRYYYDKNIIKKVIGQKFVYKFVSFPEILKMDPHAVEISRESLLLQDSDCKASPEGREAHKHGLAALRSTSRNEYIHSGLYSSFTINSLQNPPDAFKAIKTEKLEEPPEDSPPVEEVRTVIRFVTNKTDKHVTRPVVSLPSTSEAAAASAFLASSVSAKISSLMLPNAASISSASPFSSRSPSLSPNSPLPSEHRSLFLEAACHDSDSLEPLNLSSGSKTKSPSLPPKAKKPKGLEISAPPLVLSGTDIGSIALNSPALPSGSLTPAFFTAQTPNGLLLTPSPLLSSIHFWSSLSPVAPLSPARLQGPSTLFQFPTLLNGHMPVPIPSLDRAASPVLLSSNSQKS
In a few lines: as §1

SPIB, sequence (Q01892 whole entry): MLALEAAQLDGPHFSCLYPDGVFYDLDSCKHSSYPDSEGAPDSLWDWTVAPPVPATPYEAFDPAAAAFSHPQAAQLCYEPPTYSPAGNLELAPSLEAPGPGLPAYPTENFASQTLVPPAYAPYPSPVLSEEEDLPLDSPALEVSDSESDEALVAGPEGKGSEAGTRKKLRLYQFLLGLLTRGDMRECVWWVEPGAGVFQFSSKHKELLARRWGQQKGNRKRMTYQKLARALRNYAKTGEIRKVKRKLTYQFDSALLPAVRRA

As to AATCAT, the binding signal with FLI1 is 1.13 fold enrichment (6-mer frequency, TF over GST control); in the assay with ELK1, 1.12 fold enrichment (6-mer frequency, TF over GST control); with GABPA it was 1.19 fold enrichment (6-mer frequency, TF over GST control); with ERG, 1.12 fold enrichment (6-mer frequency, TF over GST control); with ELF1 it was 1.16 fold enrichment (6-mer frequency, TF over GST control); with EHF, 1.17 fold enrichment (6-mer frequency, TF over GST control). The binding signal with SPI1 was 1.07 fold enrichment (6-mer frequency, TF over GST control); with SPIB, 1.21 fold enrichment (6-mer frequency, TF over GST control).
CTTGAA: the binding signal in the assay with FLI1 is 1.16 fold enrichment (6-mer frequency, TF over GST control); with ELK1 it was 1.24 fold enrichment (6-mer frequency, TF over GST control); with GABPA, 1.09 fold enrichment (6-mer frequency, TF over GST control); with ERG it was 1.12 fold enrichment (6-mer frequency, TF over GST control); in the assay with ELF1 it was 1.2 fold enrichment (6-mer frequency, TF over GST control); in the assay with EHF, 1.18 fold enrichment (6-mer frequency, TF over GST control). Besides, the binding signal is 1.13 fold enrichment (6-mer frequency, TF over GST control) in the assay with SPI1 and 1.17 fold enrichment (6-mer frequency, TF over GST control) in the assay with SPIB.
On to CTGACG, for which the binding signal with FLI1 is 1.19 fold enrichment (6-mer frequency, TF over GST control); with ELK1, 1.09 fold enrichment (6-mer frequency, TF over GST control); in the assay with GABPA, 1.23 fold enrichment (6-mer frequency, TF over GST control); in the assay with ERG it was 1.06 fold enrichment (6-mer frequency, TF over GST control); with ELF1 it was 1.16 fold enrichment (6-mer frequency, TF over GST control); with EHF, 1.01 fold enrichment (6-mer frequency, TF over GST control). For the same sequence, the binding signal in the assay with SPI1 is 1.06 fold enrichment (6-mer frequency, TF over GST control); with SPIB it was 1.13 fold enrichment (6-mer frequency, TF over GST control); in the assay with ELK3 it was 1.03 fold enrichment (6-mer frequency, TF over GST control).
Take ATCGTC: the binding signal is 1.11 fold enrichment (6-mer frequency, TF over GST control) in the assay with FLI1; 1.17 fold enrichment (6-mer frequency, TF over GST control) with ELK1; 1.06 fold enrichment (6-mer frequency, TF over GST control) in the assay with GABPA; 1.03 fold enrichment (6-mer frequency, TF over GST control) with ERG; 1.05 fold enrichment (6-mer frequency, TF over GST control) in the assay with ELF1; 1.1 fold enrichment (6-mer frequency, TF over GST control) with EHF. The binding signal is 1.04 fold enrichment (6-mer frequency, TF over GST control) with SPI1 and 1.15 fold enrichment (6-mer frequency, TF over GST control) with SPIB.
In the case of CCGAGC, the binding signal with FLI1 is 1.17 fold enrichment (6-mer frequency, TF over GST control); with ELK1, 1.25 fold enrichment (6-mer frequency, TF over GST control); with GABPA it was 1.2 fold enrichment (6-mer frequency, TF over GST control); with ERG, 1.11 fold enrichment (6-mer frequency, TF over GST control); in the assay with ELF1 it was 1.15 fold enrichment (6-mer frequency, TF over GST control); in the assay with EHF, 1.12 fold enrichment (6-mer frequency, TF over GST control). Moreover, the binding signal is 1.12 fold enrichment (6-mer frequency, TF over GST control) with SPI1 and 1.19 fold enrichment (6-mer frequency, TF over GST control) with SPIB.
Take TGTATC: the binding signal with FLI1 is 1.65 fold enrichment (6-mer frequency, TF over GST control); with ELK1, 1.39 fold enrichment (6-mer frequency, TF over GST control); with GABPA, 1.45 fold enrichment (6-mer frequency, TF over GST control); with ERG it was 1.39 fold enrichment (6-mer frequency, TF over GST control); with ELF1, 1.38 fold enrichment (6-mer frequency, TF over GST control); with EHF it was 1.36 fold enrichment (6-mer frequency, TF over GST control). The binding signal was 1.37 fold enrichment (6-mer frequency, TF over GST control) with SPI1; 1.45 fold enrichment (6-mer frequency, TF over GST control) with SPIB; 1.44 fold enrichment (6-mer frequency, TF over GST control) with ELK3.
As to GTGCTC, the binding signal with FLI1 is 1.26 fold enrichment (6-mer frequency, TF over GST control); with ELK1 it was 1.18 fold enrichment (6-mer frequency, TF over GST control); with GABPA it was 1.25 fold enrichment (6-mer frequency, TF over GST control); with ERG it was 1.2 fold enrichment (6-mer frequency, TF over GST control); with ELF1, 1.19 fold enrichment (6-mer frequency, TF over GST control); with EHF, 1.22 fold enrichment (6-mer frequency, TF over GST control). Further, the binding signal is 1.36 fold enrichment (6-mer frequency, TF over GST control) with SPI1 and 1.3 fold enrichment (6-mer frequency, TF over GST control) with SPIB.
Turning to TCTGTG, the binding signal in the assay with FLI1 is 1.17 fold enrichment (6-mer frequency, TF over GST control); in the assay with ELK1, 1.14 fold enrichment (6-mer frequency, TF over GST control); in the assay with GABPA, 1.18 fold enrichment (6-mer frequency, TF over GST control); with ERG, 1.07 fold enrichment (6-mer frequency, TF over GST control); in the assay with ELF1 it was 1.12 fold enrichment (6-mer frequency, TF over GST control); with EHF, 1.13 fold enrichment (6-mer frequency, TF over GST control). Further, the binding signal with SPI1 is 1.14 fold enrichment (6-mer frequency, TF over GST control); in the assay with SPIB it was 1.14 fold enrichment (6-mer frequency, TF over GST control).

Source of the values: PMC7862700, “An all-to-all approach to the identification of sequence-specific readers for epigenetic DNA modifications on cytosine”.
